Screening results as filed in PubChem BioAssay.
Rows were chosen to be rich in hits. Some 5.9% of all compounds tested hit in one or more screens of this group.
GALK inhibitor: inhibitors of human galactokinase | Purified GALK, Kinase-Glo residual ATP luminescence | Potency, µM (series often up to 57.5 µM), inactives show at the highest dose activity change, negative = inhibition, usual class: inhibitors | actives 0.007% (n = 270,000) | AID 1868; further: potency means the concentration at half of the fitted maximal effect
Target sequence (P51570 whole entry, looked up): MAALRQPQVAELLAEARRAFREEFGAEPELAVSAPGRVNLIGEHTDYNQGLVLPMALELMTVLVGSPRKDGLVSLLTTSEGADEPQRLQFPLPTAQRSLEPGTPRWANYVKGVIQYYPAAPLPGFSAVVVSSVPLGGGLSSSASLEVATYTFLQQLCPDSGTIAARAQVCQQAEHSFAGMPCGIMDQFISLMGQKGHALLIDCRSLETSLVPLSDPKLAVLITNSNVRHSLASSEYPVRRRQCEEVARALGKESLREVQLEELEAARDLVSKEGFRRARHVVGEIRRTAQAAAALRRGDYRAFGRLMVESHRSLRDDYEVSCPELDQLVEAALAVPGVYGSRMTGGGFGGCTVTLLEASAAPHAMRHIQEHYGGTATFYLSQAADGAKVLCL
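The enzyme phosphorylates galactose (100 uM) using ATP (35 uM); inhibition is detected as higher residual ATP, quantified by bioluminescence after 1 h reaction at room temperature, pH 8.0.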
TrxR1 substrate: rat thioredoxin reductase 1 substrate activity. purified TrxR1 substrate turnover, NADPH consumption readout. Potency, µM (doses to about 114 µM), for the others: at the top dose activity change, negative = substrate turnover. O89049. actives 0.01% (n = 390,000); further: potency means the concentration at half of the fitted maximal effect; nearly all actives have a fitted effect of over 50% in size
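Rat TrxR1, dispensed at 90 nM, was prereduced with 400 uM NADPH (final) for 5 min at ~22 deg C, then incubated with compound 15 min before 400 uM selenite. A first-read NADPH fluorescence drop versus no-compound background flagged substrates.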
FBPA coupling cs: coupling enzyme interference in Giardia aldolase counter-screen. coupling enzyme system counterscreen, AmpLite Red fluorescence. activity change, negative = inhibition, % at 58.2 µM, hits read low. actives 0.67% (n = 290,000); in the data active means activity change below about -30%
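Final compound at 57.5 uM, incubated 10 min at RT with coupling enzyme reagent (glyceraldehyde-3-phosphate), then 20 min with substrate and AmpLite Red detection. Fluorescence read at 525/598 nm; tests interference with the coupling assay, not aldolase inhibition.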
RORgamma inh: blocks mouse ROR gamma transcriptional activity. P51450. AID 2551. Potency, µM (titrated, usually from 53.6 µM), for the others: at the highest dose activity change, negative = inhibition, most hits filed as inhibitors. Drosophila S2 Gal4-RORgamma UAS-luciferase reporter, 20 h. actives 5.4% (n = 310,000); further: potency means the concentration at half of the fitted maximal effect; nearly all actives have a fitted effect of over 60% in size
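Drosophila Schneider cells stably carrying a metallothionein-driven Gal4 DBD–ROR gamma fusion and a UAS-Photinus luciferase reporter were exposed to compound for 1 hr, then induced with copper sulfate (700 uM final) for 20 hr at ambient temperature before luminescence reading.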
TrxR1 inh: inhibitors of rat thioredoxin reductase 1; recombinant rTrxR1, NADPH fluorescence consumption, selenite substrate; actives 1% (n = 390,000); Potency, µM (doses to about 114 µM), for inactives: at the top dose activity change, negative = inhibition, hits mostly inhibitors; AID 588453; further: potency means the concentration at half of the fitted maximal effect; nearly all actives have a fitted effect of over 65% in size
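Rat TrxR1 (90 nM in the dispensed reagent) was pre-reduced with 400 uM NADPH for 5 min at room temperature, then incubated with compound for 15 min. After 400 uM selenite was added, NADPH fluorescence (Ex 340/Em 450 nm) was followed for 8 min.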
VP16 counter: inhibits Gal4-VP16 luciferase reporter, ROR gamma counter-screen | Drosophila S2 Gal4-VP16 UAS-luciferase, luminescence, 20 h | Potency, µM (top dose mostly 53.6 µM), inactives show at the highest dose activity, negative = inhibition, actives largely listed as inhibitors | actives 3.5% (n = 310,000) | AID 2546;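 further: Gal4-VP16 expression switched on by copper sulfate through the metallothionein promoter; potency means the concentration at half of the fitted maximal effect; nearly all actives have a fitted effect of over 50% in size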
Active calls of the source: *; ? = inconclusive; · = not tested or not shown; [ ] = another dose, or the depositor's remark. Unless noted, the call rests on the fitted dose curve; in most records, active means well fitted curve in the direction sought with a large enough effect; inconclusive means small, poorly fitted or top-dose-only effect, or another doubt; inactive means no such curve, though single readings can be large; an effect the other way counts as inactive or inconclusive. On the % scale 0 is the no-effect control and ±100 the full control effect.

SMILES	GALK inhibitor	TrxR1 substrate	FBPA coupling cs	RORgamma inh	TrxR1 inh	VP16 counter
COC(=O)C(CC(=O)c1ccc(Br)cc1)n1nc(C)cc1C (configuration not stated)	7%	9%	-1	?	8.9µM*	?
CCOc1ccc(OCCSc2nc3ccccc3[nH]2)cc1	-2%	2%	-1	1%	18%	1%
CO[C@H]1COC(=O)[C@H]2CCCN2C(=O)[C@@H](C)COC(=O)C/C=C\[C@@H]1C	·	·	0	1%[10 µM]	·	-10%[10 µM]
CC(C)(C)c1cc2ncnc(N3CCCCC3)c2s1	2%	5%[57.1 µM]	-1	?	7%[57.1 µM]	-8%
CC(=O)N(C)c1ccc(N=C2C(=O)Nc3ccccc32)cc1	4%	-9%	1	-3%	-32%	-4%
O=[N+]([O-])c1ccc(S(=O)(=O)c2ccccc2)nc1	-3%	13%[57.1 µM]	-13	?	?	3.5µM*
CCN(c1cccc2ccccc12)S(=O)(=O)c1cccs1	·	-1%	·	·	-10%	·
CCCC(=O)NC(c1cccs1)c1cc(Cl)c2cccnc2c1O (configuration not stated)	-1%	-4%	-3	0.4µM*	5%	0.5µM*
CCN(CC)/[N+]([O-])=N/Oc1cc(O/N=[N+](\[O-])N(C)C)c([N+](=O)[O-])cc1[N+](=O)[O-]	·	-10%	0	?	11µM*	-4%
Cc1ccc(CSc2nc3c(c(=O)[nH]2)C(c2cccc(F)c2F)CC(=O)N3)cc1 (configuration not stated)	·	-6%	·	·	10%	·
C=CC1=C2C=C(C3CC3)N(CCCOC(C)C)C=C2C(=O)C(C)(OC(=O)c2ccco2)C1=O (configuration not stated)	·	·	-32*	·	·	·
C#CCOCCOCCOCCNc1nc(N2CCN(C(=O)CCCCCCCCCCNC(=O)[C@H](CCCCN)n3cc(CCO)nn3)CC2)nc(N2CCN(C(=O)CCCCCCCCCCNC(=O)[C@@H]([C@H](C)O)n3cc(C)nn3)CC2)n1	·	6%	·	·	50µM*	·
Cc1cccc(NC(=S)NC2CCCC2)c1	1%	-3%	1	22%	6%[57.1 µM]	-15%
CC(C)c1ccc(S(=O)(=O)/N=C2\C=C(NS(=O)(=O)c3ccccc3)C(=O)c3ccccc32)cc1	0%	-5%	-32*	-2%	?	2%
BrC(=C\c1ccccc1)/C=N/n1cnnc1	8%	11%[0.0914 µM]	7	7.1µM*	-1%	?
COc1ccc(CSCCNC(=S)Nc2ccccc2)cc1Cl	1%	0%	-2	4.5µM*	3%	?
Nc1nonc1-n1nnc(C(=O)N/N=C/c2ccc(OCc3ccccc3)cc2)c1COc1ccc(F)cc1	-2%	15%	-2	-7%	4%	1%
O=C(Cn1nc([N+](=O)[O-])nc1Br)NC(c1ccccc1)c1ccccc1	·	-7%	-7	?	-24%	?
O=C1CC(N2CCC(c3nc4ccccc4o3)CC2)C(=O)N1c1ccc(F)cc1 (configuration not stated)	1%	1%	0	16%	29%	10%
CCCOc1ccc(C(=O)NNC(=S)NC(=O)c2cc(-c3ccc(Cl)cc3)nc3ccccc23)cc1	·	-8%	4	0.11µM*	?	?
O=C(/C=C/c1ccc(Cl)cc1)c1ccc([N+](=O)[O-])o1	·	-2%	·	·	5µM*	·
C=CCn1cc(/C=N/Nc2nc3ccccc3[nH]2)c2ccccc21	0%	8%[57.1 µM]	-9	4.5µM*	2%[57.1 µM]	7.1µM*
CC(C)C(C(=O)Nc1nccs1)c1ccc(Cl)cc1 (configuration not stated)	-3%	5%[57.1 µM]	2	14µM*	2%[57.1 µM]	?
O=C(O)Cc1coc2cc3c(cc12)CCC3	-3%	-6%	-2	25%	-8%	5%
Cn1ncc2c(NCc3ccccc3Cl)nc(NCCO)nc21	·	4%[57.1 µM]	·	·	6%[57.1 µM]	·
O=C(Nc1ccccn1)C1CCN(C(=O)c2ccc(F)cc2)CC1	·	-9%	·	·	-6%	·
Cc1nn(C)cc1-c1n[nH]c(=S)n1-c1ccc(F)cc1	2%	6%[57.1 µM]	0	?	-10%[57.1 µM]	8%
